From PubChem
Compounds with a hit are over-represented: about 2.3% of the library has one in this group of screens.
M1 PAM = positive allosteric modulators of human M1 muscarinic receptor | activation, % at 3 µM | 0.088% of 360,000 active | AID 588819 | P11229 | CHO-K1 hM1, Fluo-8 calcium fluorescence, ACh EC20; 0% = ACh EC20, 100% = maximal ACh; in the data active means activation above about 19%, passing the limit was not always enough
Target sequence (P11229 whole entry, looked up): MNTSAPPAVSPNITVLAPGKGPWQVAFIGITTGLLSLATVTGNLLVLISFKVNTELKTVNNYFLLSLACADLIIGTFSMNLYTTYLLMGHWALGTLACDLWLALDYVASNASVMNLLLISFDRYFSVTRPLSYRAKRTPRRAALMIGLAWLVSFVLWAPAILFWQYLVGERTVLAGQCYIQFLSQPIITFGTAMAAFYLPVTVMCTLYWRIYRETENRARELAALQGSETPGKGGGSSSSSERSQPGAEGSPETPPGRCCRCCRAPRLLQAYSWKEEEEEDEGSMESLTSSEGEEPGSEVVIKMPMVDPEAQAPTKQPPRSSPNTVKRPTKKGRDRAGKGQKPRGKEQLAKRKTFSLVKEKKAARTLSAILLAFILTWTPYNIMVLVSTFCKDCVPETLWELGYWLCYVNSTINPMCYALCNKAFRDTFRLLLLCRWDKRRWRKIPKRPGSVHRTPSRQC
M1 ag parental = nonselective activator or artifact in parental CHO-K1 cells; Fluo-8 calcium fluorescence; scaled to maximal ATP response, vehicle zero; activation, % at 3 µM; 0.48% of 360,000 active; AID 602248; in the data active means activation above about 15%;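 further: untransfected CHO-K1 host cells lacking M1 receptor as counterscreen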
CHRM1 antagonist = blocks human M1 muscarinic receptor; CHO-K1 hM1, Fluo-8 calcium fluorescence, ACh EC80 antagonist; inhibition, % at 3 µM; 1.3% of 360,000 active; AID 588852;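 active means percent inhibition above its own plate's cutoff, namely the mean of that plate's compound wells plus 3 SD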;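 further: peak over basal fluorescence ratio during 140 s after agonist addition; 0% = ACh EC80 plus DMSO and 100% = DMSO alone without agonist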
CHRM1 agonist = activates human CHRM1 receptor | AID 588814 | 0.33% of 360,000 active | P11229 | CHO-K1 hM1, Fluo-8 calcium fluorescence, agonist mode; 0% DMSO, 100% acetylcholine EC100 | activation, % at 3 µM;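 active means activation above the run's mean compound activation plus 3 SD, cut at about 16% in these data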;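 further: peak over basal fluorescence ratio within a 140 s kinetic read after compound addition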
M1 PAM parental = nonselective activator or artifact in parental CHO-K1 calcium assay | ATP EC20, Fluo-8 calcium fluorescence; 0% at ATP EC20, 100% at ATP max | activation, % at 3 µM | 0.02% of 360,000 active;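 active means activation above the run cutoff, the mean activation of all test compounds plus 3 SD, cut at about 40% in these data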;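 further: peak over basal fluorescence ratio in a 140 s read after ATP addition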
CHO-K1 Ca antag = counter-screen for M1 antagonists: effect in parental CHO-K1 cells. AID 602250. ATP-induced calcium, Fluo-8 fluorescence. 0.6% of 360,000 active. inhibition, % at 3 µM;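 active means inhibition above a per-plate cutoff, the plate's mean sample inhibition plus 3 SD, cut at about 24% in these data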;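 further: 0% = DMSO plus EC80 ATP and 100% = DMSO alone without ATP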
An asterisk follows results filed as active; . = not tested or not shown.

SMILES	M1 PAM	M1 ag parental	CHRM1 antagonist	CHRM1 agonist	M1 PAM parental	CHO-K1 Ca antag
C[C@H]1CN([C@@H](C)CO)C(=O)CCCn2cc(nn2)CO[C@@H]1CN(C)C(=O)Cc1ccccc1	-0.2	0.5	-6.7	-3.0	17.9	-4.0
CC(C)c1cc(=O)oc2c3c4c(cc12)CCCN4CCC3	-8.6	-0.1	1.3	-8.3	10.3	-12.4
C[N+]1(CC#CC(O)(c2ccccc2)c2ccccc2)CCCC1	-26.0	1.6	99.6*	-11.2	24.3	-5.1
CC/C(C)=N/Oc1nc(C)cc(C)n1	1.2	4.6	13.7	-1.2	-8.4	5.7
Cc1c(Cl)cccc1NC(=S)N1CCCN(Cc2ccccc2F)C1	-6.8	5.5	12.1	3.3	15.3	5.7
Cc1c(C(=O)N2CCN(S(=O)(=O)c3ccccc3F)CC2)oc2c(Cl)cccc12	19.6	0.9	0.6	16.1*	5.4	-11.1
CCOc1ccccc1CN1CCNC(=O)C1CC(=O)NCc1cc(C)n(C)n1 (centres undefined)	6.1	0.2	-8.0	-2.2	20.4	-7.3
CCN(CC)c1ccc(C(=O)Nn2cnc3ccccc3c2=O)cc1	2.0	2.2	2.2	-3.0	15.9	1.7
Cc1cc2cc(CNC(=O)c3ccc(S(=O)(=O)N4CCCC4)cc3)ccc2n1C	-28.4	2.0	73.2*	-10.6	21.0	6.9
CN[C@@H](CO)C(=O)NC[C@H]1O[C@@H](n2cnc3c(=O)[nH]c(N)nc32)[C@H](O)[C@@H]1O	4.7	0.7	-26.0	-2.9	15.1	-4.5
Cc1c(CCOC(=O)C23CC4(C)CC(C)(CC(C)(C4)C2)C3)sc[n+]1CC(=O)c1ccccc1	-24.3	-0.2	32.1*	-8.9	-4.0	8.0
O=C(O)C1Cn2c(nc3c(c2=O)C2(CCCC2)Cc2ccccc2-3)S1 (centres undefined)	3.1	0.3	-3.3	-5.2	9.3	-10.3
CCOc1ccc(CCN2C(=S)N([C@@H](Cc3ccc(O)cc3)CN3CCC[C@@H]3CN3C(=S)NC[C@@H]3CC(C)C)C[C@@H]2CC(C)C)cc1	10.7	0.3	-7.1	-1.6	11.6	3.5
O=S(=O)(c1ccccc1F)N1CCC(c2nc3ccccc3[nH]2)CC1	-2.2	3.8	-3.0	-5.0	3.5	1.4
COc1ccc(COCC(O)CN2CCC(C(N)=O)CC2)cc1OC (centres undefined)	10.3	18.7*	-5.6	-5.4	16.9	9.9
O=C(O)c1ccccc1C(=O)Nc1ccc(Br)c(C(F)(F)F)c1	4.2	0.8	2.1	-3.1	5.7	-4.4
CCOC(=O)N1CCN(c2ccnc3cc(Cl)ccc23)CC1	-38.1	4.0	90.8*	-12.3	-4.0	-12.0
COc1ccc(NC(=O)CC(=O)Nc2ccc(OC)cc2)cc1	22.4	2.5	-15.1	0.2	12.9	-5.9
CN(C)c1ccc(CNC(=O)c2ccc(CNc3c(N4CCCCC4)c(=O)c3=O)cc2)cc1	26.6*	0.2	-12.2	-6.6	10.0	1.9
CCOC(=O)C1CCCN(C(=O)c2cc(COc3ccc(C)nc3)on2)C1 (centres undefined)	-4.0	6.5	3.9	27.4*	13.1	-7.2
O=C(Cn1nnc2ccccc2c1=O)NCC1CCC(C(=O)O)CC1 (centres undefined)	12.1	18.2*	-10.7	8.5	11.4	2.9
COc1ccc(C(=O)N(C)CCCC2CCCC2)cc1OC1CCN(C(C)C)CC1	-18.0	2.6	30.5*	-6.2	4.2	-9.2
COC(=O)C1=C(C)N(Cc2ccccc2)C(=NCCN2CCOCC2)N[C@H]1CCc1ccccc1	8.8	0.9	-7.3	-11.6	14.3	-15.2
CCOC(=O)C1(CC2CC2)CCN(Cc2ccc(C(=O)OC)cc2)CC1	-24.1	1.2	60.0*	-4.7	-4.8	-0.5
COC(=O)C1=CN(C2CC2)C=C(C(=O)OC)C1c1ccc(C(=O)OC)cc1	-25.5	0.2	34.2*	-6.6	3.8	4.1
SMILES	M1 PAM	M1 ag parental	CHRM1 antagonist	CHRM1 agonist	M1 PAM parental	CHO-K1 Ca antag
C=CCNC(=O)N1CCc2[nH]c3ccc(F)cc3c2C1	-1.1	0.9	-10.7	24.5*	14.3	-6.1
Cc1sc2ncnc(NCCCO)c2c1C	-6.8	-0.2	13.7	0.3	-7.6	7.2
Nc1ccc(-c2nc3ncccc3o2)cc1	8.9	0.2	-15.5	-3.5	3.2	-1.4
O=Nc1c(O)n(Cc2ccccc2)c2ccccc12	18.2	0.2	-15.8	16.2*	-6.4	-12.8
COc1ccc(S(N)(=O)=O)cc1C(=O)OCC(=O)N1c2ccccc2NC(=O)C1(C)C	12.6	-0.1	-10.6	1.6	-6.3	-5.3
Fc1ccc(-c2nnc3ccc(N4CCCC4)nn23)cc1	-29.6	0.9	102.4*	-4.7	13.2	6.6
COc1ccc(/C=C/CN2CCC(CO)(Cc3ccccc3Cl)CC2)cc1	-30.8	3.8	30.6*	-9.3	4.3	2.1
COc1ccc(CCNC(=O)c2cc3sc(Cl)cc3n2C)cc1OC	-0.9	-0.3	3.2	-5.7	-1.8	24.1*
CCOc1ccc(N2CC(C(=O)Nc3ccc(S(=O)(=O)N4CCCCC4)cc3)CC2=O)cc1 (centres undefined)	4.8	-0.3	-15.1	-6.2	14.6	68.3*
COc1ccc(CCNC(=O)c2cc(S(=O)(=O)N3CCOCC3)ccc2F)cc1	1.5	1.9	7.2	-4.1	19.6	-12.4
CC1=N/C(=C\c2ccc([N+](=O)[O-])cc2)C(=O)N1c1ccc(F)cc1F	17.4	0.3	0.3	4.8	-5.1	-1.4
CCN1C(=O)[C@H]2[C@@H](c3ccc(OC)cc3)N3C(=O)CN(CCOC)C(=O)[C@@]3(C)[C@H]2C1=O	2.3	0.4	-5.7	-5.4	-0.3	-10.6
OC1(C#CCN2CCCC2)c2ccccc2-c2ccccc21	-25.2	0.4	85.4*	-8.8	18.4	-11.5
O=C(COC(=O)COc1ccccc1)NCc1ccccc1	7.2	18.9*	-9.0	-4.5	6.5	5.3
COc1ccc(NC(=O)CCNS(=O)(=O)c2cc(Br)ccc2Br)cc1S(N)(=O)=O	3.1	-0.4	-2.2	-3.3	18.1	-6.7
CCC1CC(C(=O)O)CC(=O)N1 (centres undefined)	7.4	-0.2	-3.6	0.6	5.8	11.9
Cc1cc([N+](=O)[O-])ccc1NC(=O)c1ccco1	9.7	-0.1	-14.3	-4.7	8.6	4.0
Nc1c(N(CCC2=CCCCC2)C(=O)Cc2ccc(F)cc2)c(=O)[nH]c(=O)n1Cc1ccccc1	-3.7	6.5	10.5	18.6*	6.7	-3.8
O=C(CCCCCn1c(=S)[nH]c2cc3c(cc2c1=O)OCO3)N1CCN(C2CCCCC2)CC1	-17.6	1.6	36.6*	-3.8	-2.6	5.4
COc1cccc(N(C(=O)c2sc(C)nc2C)C(C(=O)NCC2CCCO2)c2ccccc2)c1 (centres undefined)	10.5	5.3	-16.8	-1.4	-4.9	27.4*
CCOC(=O)c1c(-c2ccccc2)csc1NC(=O)c1ccc(N2C(=O)CCC2=O)cc1	-6.4	-0.2	14.7	-3.5	-12.6	25.2*
CCOC(=O)N1CCN(CC(O)COc2ccc(OC)cc2C(C)(C)C)CC1 (centres undefined)	-1.2	2.5	-0.7	-11.7	15.3	-7.7
COc1ccc(NC(=O)CCN2CCN(S(=O)(=O)c3ccc(Br)cc3)CC2)cc1	0.1	2.1	0.7	0.4	11.3	-16.1
CCO[C@H]1OC(C(=O)NCc2ccccc2)=C[C@@H](c2ccc3c(c2)OCO3)[C@@H]1CCCO	-4.7	10.3	6.8	17.9*	15.6	-15.1
